In all, about 5,500 compounds went through this assay and about 2,000 (36%) were called active. Roughly 18% stayed inconclusive and do not appear here. No stated cut-off is given here; in the data, active means normalized growth mostly below about 0.91 (no sharp cut-off); inconclusive means no clear call, values can overlap the other calls; inactive means mostly above about 0.92. The list shows a part of the results.
Experiment: chemical genetic growth profiling, strain panel (AID 1159580);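 further: tested at 20 µM; growth read once vehicle control cultures reached saturation at 30 °C; 1 = growth at the plate median or of vehicle wells; lower values mean less growth of the strain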
Conditions: S. cerevisiae deletion strains, growth OD

Measured: normalized growth

C[N+]1(C)CCc2cc3c(cc2[C@H]1[C@@H]1OC(=O)c2c1ccc1c2OCO1)OCO3
inactive: locus YAL040C, strain CLN3, active compounds read low 0.982 | locus YDR150W, strain NUM1, active compounds read low 0.997 | locus YER002W, strain NOP16, active compounds read low 0.991 | locus YGR078C, strain PAC10, active compounds read low 1.01 | locus YNL128W, strain TEP1, active compounds read low 1 | locus YNL153C, strain GIM3, active compounds read low 0.998 | locus YNL175C, strain NOP13, active compounds read low 0.987 | locus YNL197C, strain WHI3, active compounds read low 1.05 | locus YNL224C, strain SQS1, active compounds read low 0.994 | locus YNL322C, strain KRE1, active compounds read low 1.01 | locus YOR083W, strain WHI5 (second series), active compounds read low 1 | locus YPL055C, strain LGE1, active compounds read low 1.01
